Test results reported in PubChem BioAssay (NCATS).
Inconclusive results are not listed. A call without a number means that no potency is given here. Calls of active or inactive are those of the source. The call rests on the fitted dose curve; in most records, active means well fitted curve in the direction sought with a large enough effect; inconclusive means small, poorly fitted or top-dose-only effect, or another doubt; inactive means no such curve, though single readings can be large; an effect the other way counts as inactive or inconclusive.

Columns and labels:
[1] = molecular target: Aldehyde dehydrogenase, mitochondrial (Homo sapiens) (UniProt P05091); assay: qHTS for Inhibitors of the Aldehyde Dehydrogenase Family (ALDH2) Primary screen (AID 2061308); further: nearly all actives have a fitted effect of over 55% in size
[2] = molecular target: Retinaldehyde dehydrogenase 3 (Homo sapiens) (UniProt P47895); assay: qHTS for Inhibitors of the Aldehyde Dehydrogenase Family (ALDH1A3) Primary screen (AID 2061315)

Row | SMILES | Potency [1] | Potency [2]
1 | CC(Cc1cnccn1)Nc1cnc2c(O)ccc(C(=O)O)c2c1 (stereo unspecified) | inactive | inactive
2 | O=C(Cc1nc2ccc(Cl)cc2[nH]1)Nc1ccc(S(=O)(=O)Nc2nccs2)cc1 | inactive | inactive
3 | CC1=C(C(=O)Nc2ccccc2)C(c2ccccc2Br)N=C(Nc2nc3ccccc3o2)N1 (stereo unspecified) | inactive | inactive
4 | Cc1cc(C)nc(NC(=S)N2CCN(c3nccc4ccsc34)CC2)c1 | inactive | inactive
5 | Cc1cc2c(s1)c1cnn(Cc3ccc(OC(F)F)cc3)c(=O)c1n2C | inactive | inactive
6 | CCOC(=O)c1ccc(-n2c(C)cc(-c3nnc4n3CCCCC4)c2C)cc1 | inactive | inactive
7 | CC(C)(C)C1CCC(C(=O)Nc2ccc(S(=O)(=O)Nc3nccs3)cc2)CC1 (stereo unspecified) | inactive | inactive
8 | COC(=O)c1ccc(O)c2ncccc12 | inactive | inactive
9 | N[C@@H](Cc1ccc(O[S+](=O)([O-])c2cccc3cnccc23)cc1)C(=O)N1CCN(c2ccccc2)CC1 | inactive | inactive
10 | COc1cc(OC)cc(-c2ccc3c(-c4ccc(F)cc4)[nH]nc3n2)c1 | inactive | inactive
11 | Cc1ccccc1C(=O)N1CCc2cc(-c3nc(NC(=O)Cc4ccc5c(c4)OCCO5)sc3C)ccc21 | inactive | inactive
12 | CN(C)[S+](=O)([O-])c1ccc(-c2ccc(=O)n(CC(=O)NCCc3ccccc3)n2)cc1 | inactive | inactive
13 | O=C(Nc1cccc(C(F)(F)F)c1)Nc1nnc(-c2ccncc2)s1 | inactive | inactive
14 | Cc1cc2c(s1)c1cnn(Cc3cccc(C)c3F)c(=O)c1n2C | inactive | inactive
15 | c1nc(N2CCC(N3CCCC3)CC2)c2cc(-c3ccc4c(c3)OCO4)ccc2n1 | inactive | inactive
16 | Cc1nc(NCc2ccc(-c3ccnc(C(F)(F)F)c3)cc2)c2ccccc2n1 | inactive | inactive
17 | COc1ccc(C(F)(F)F)cc1NC(=O)C(OC(=O)CNC(=O)c1ccccc1)c1ccccc1 (stereo unspecified) | inactive | inactive
18 | Cc1cc2c(s1)c1cnn(Cc3ccc(F)cc3Cl)c(=O)c1n2C | inactive | inactive
19 | CN(CCc1ccco1)c1ncnc2ccc(-c3ccc4c(c3)OCO4)cc12 | inactive | inactive

Row | SMILES | Potency [1] | Potency [2]
20 | Cc1cc(NS(=O)(=O)c2ccc(NC(=O)Cc3ccc(C)c(C)c3)cc2)no1 | inactive | inactive
21 | O=[S+]([O-])(Nc1ccccc1)c1ccc(NCc2ccc(Cl)cc2O)cc1 | inactive | inactive
22 | CC1=C(C(=O)Nc2ccccc2C)C(c2ccccc2Br)N=C(Nc2nc3ccccc3o2)N1 (stereo unspecified) | inactive | inactive
23 | Cc1cc(C)n2ncc(C(=O)Nc3cccc(C#N)c3)c2n1 | inactive | inactive
24 | O=S(=O)(c1cccc(O)c1)N1CCN(S(=O)(=O)c2c(F)cccc2F)CC1 | inactive | inactive
25 | Cc1cc(C)nc(NC(=S)N2CCN(c3ccc([N+](=O)[O-])cc3Cl)CC2)c1 | inactive | inactive
26 | CN1C2CCC1CC(OC(=O)[C@H](CO)c1ccccc1)C2 (stereo partly specified) | inactive | inactive
27 | CCN(CC)CCn1c(-c2ccccc2)nc2c(NC3CCCCC3)nc(C)nc21 | inactive | inactive
28 | O=S1(=O)N=C(Oc2ccc(C(F)(F)F)cc2)c2ccccc21 | inactive | inactive
29 | O=C(NNc1nc2cc(F)ccc2n2cccc12)c1cnccn1 | inactive | inactive
30 | O=S1(=O)N=C(Oc2cccc(-c3ccccc3)c2)c2ccccc21 | inactive | inactive
31 | N#Cc1c(Oc2ccc(F)c(NC(=O)Cc3cccc(C(F)(F)F)c3)c2)ccc2nc(NC(=O)C3CC3)sc12 | inactive | inactive
32 | Clc1cccc(-c2ccc3ncnc(NCc4ccc5c(c4)OCO5)c3c2)c1 | inactive | inactive
33 | COc1cc2ncnc(Nc3cccc(O)c3)c2cc1OC | inactive | inactive
34 | CCCn1c(C)nc2c(NCCN3CCCC3)nc(C)nc21 | inactive | inactive
35 | CCc1ccc(NC(=O)c2cnn3c(C)cc(C)nc23)cc1 | inactive | inactive
36 | Cc1ccccc1C(=O)N1CCc2cc(-c3nc(NC(=O)Cc4ccccc4)sc3C)ccc21 | inactive | inactive
37 | O=C1OC(c2ccccc2)(c2ccccc2)N2CCN(C(=O)NCc3ccc(F)cc3)CC12 (stereo unspecified) | inactive | inactive
38 | O=C(NCCc1nc2ccccc2n1CCOc1ccc2cccnc2c1)C1CCCCC1 | inactive | inactive
